From PubChem BioAssay (NCATS)
Values joined by “and” are separate entries in the source; they are usually repeats but may differ in a detail not shown here. Equal entries are not always repeated. Records with an inconclusive call do not appear. Active and inactive are the calls of the source. Unless noted, the call rests on the fitted dose curve; in most records, active means well fitted curve in either direction with a large enough effect (not every such curve was filed as active); inconclusive means small, poorly fitted or top-dose-only effect, or another doubt; inactive means flat fitted curve, though single readings scatter.

Key:
[1] = AP1 Signaling Pathway (AID 357);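 further: ME-180 reporter cells stimulated with EGF at its EC50 level; on the % scale 0 is the no-effect control and ±100 the full control effect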
Method in brief: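 Read-out was the 460nm/530nm emission ratio (excitation 405nm) after CCF4 loading for 2.5 hours at room temperature. Cells carried an AP-1-driven beta-lactamase reporter, were stimulated with EC50 EGF plus compound for 5 hours, and AC50 values came from titrations.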

[2] = NFAT Signaling Pathway (AID 444); details: Jurkat NFAT-bla M1, carbachol, beta-lactamase ratio, 5 h;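 further: carbachol stimulus at about its EC50 of 1 µM final; on the % scale 0 is the no-effect control and ±100 the full control effect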
Method in brief: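 Jurkat cells with NFAT-driven β-lactamase reporter and co-expressed M1 receptor, stimulated with carbachol (final 1 uM, ~EC50), compound titration, 5 h at 37 °C. CCF4 loaded 1 h at RT; 460/530 nm ratio gave %activity and AC50.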

[3] = Stat Signaling Pathway (AID 446);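 further: ME-180 cervical cancer cells given 40 pM IL-6 alongside compound; SIE-controlled beta-lactamase reporter measured as 460/530 nm FRET emission ratio; on the % scale 0 is the no-effect control and ±100 the full control effect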
Method in brief: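 Overnight-plated ME-180 cells bearing a STAT Inducible Element beta-lactamase reporter; 5 h co-exposure to compound and 40 pM IL-6; values normalized to 300 pM IL-6 and 125 nM JAK inhibitor controls.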

[4] = target: Mitogen-activated protein kinase 10 (Mus musculus) (UniProt Q61831); assay: JNK3 AlphaScreen Assay (AID 530);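 further: kinase came from lysate of stimulated human HepG2 cells; signal reports phosphorylation of biotinylated GST-cJun 1-79 at Ser73 with 10 µM ATP; on the % scale 0 is the no-effect control and ±100 the full control effect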
Method in brief: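 Activity was read by AlphaScreen after JNK3-containing HepG2 lysate (cytokine pre-activated) phosphorylated biotinylated GST-cJun with 10 uM ATP at room temperature. Phospho-Ser73 cJun antibody with Protein-A acceptor beads provided detection.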

[5] = Cell Viability - BJ (AID 421; calls by dose curve;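 further: potency means the concentration at half of the fitted maximal effect; cells exposed to compound for 40 hours at 37 °C before readout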); details: BJ fibroblast viability, qHTS
Method in brief: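 Quantitative HTS: ATP depletion in BJ cells after 40 hr compound exposure in complete culture medium, detected with CellTiter-Glo; AC50 from standard Hill fits.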

[6] = Cell Viability - Jurkat (AID 426;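 active means dose-dependent loss of cell ATP signal giving a full or clear fitted curve, ranked by lower potency value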;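 further: potency means the concentration at half of the fitted maximal effect; cells exposed to compound for 40 hours at 37 °C before ATP read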); details: qHTS
Method in brief: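 Cells of the human T-cell leukemia line Jurkat (E6-1) are seeded at 5000 per well, treated with compound across a concentration range for 40 hours at 37 °C, then lysed with CellTiter-Glo; luminescence reports ATP.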

[7] = Cell Viability - Hek293 (AID 427;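 active means compounds whose dose-response curve shows a full or clear partial loss of cell viability, called from curve shape rather than a numeric limit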;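 further: potency means the concentration at half of the fitted maximal effect; cells exposed to compound for 40 hours at 37 °C before reading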); details: qHTS
Method in brief: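 AC50 values derive from Hill-modelled concentration-response of ATP-based luminescence, normalized between DMSO-only and 100 uM tamoxifen controls. Cells were exposed in complete culture medium for 40 hr at 37 °C before detection.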

[8] = Cell Viability - HepG2 (AID 433; calls by dose curve;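 further: potency means the concentration at half of the fitted maximal effect; potency for ATP loss meaning cytotoxicity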); details: qHTS
Method in brief: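 Cytotoxicity is scored as loss of intracellular ATP in HepG2 cells exposed to compounds for 40 h. Concentration-response curves, normalized to DMSO and 100 uM tamoxifen, give AC50 values.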

[9] = Cell Viability - MRC5 (AID 434; calls by dose curve;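 further: potency means the concentration at half of the fitted maximal effect; potency reflects cytotoxicity seen as loss of intracellular ATP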); details: MRC5 lung fibroblast viability, qHTS
Method in brief: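 ATP luminescence read-out (CellTiter-Glo, 20 min RT) after 40 hr, 37 °C compound exposure of 1500 MRC5 cells/well. Data normalized to DMSO (basal) and 100 uM tamoxifen (100% inhibition); AC50 from standard Hill equation.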

[10] = Cell Viability - SK-N-SH (AID 435; calls by dose curve;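 further: potency means the concentration at half of the fitted maximal effect; compound exposure lasted 40 h at 37 °C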); details: SK-N-SH neuroblastoma cell viability qHTS
Method in brief: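 Cells seeded at 1500 per well and incubated 5 hr at 37 °C. Compound added, then 40 hr at 37 °C. CellTiter-Glo added, 20 min at room temperature, luminescence read.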

[11] = target: Glucocorticoid receptor (Homo sapiens) (UniProt P04150); assay: GR-GFP Redistribution (AID 450;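 active means compounds whose dose series gives a full or clear partial fitted curve of increased nuclear translocation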; further: potency means the concentration at half of the fitted maximal effect); details: U2OS GR-GFP nuclear translocation, laser cytometry, 2 h
[12] = Cell Viability - N2a (AID 540; active means well fitted curve in the direction sought with a large enough effect; an effect the other way counts as inactive or inconclusive;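 further: cells exposed to compound for 40 h at 37 °C; plate controls were DMSO alone for no effect and tamoxifen control for full effect; nearly all actives have a fitted effect of over 45% in size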); details: N2a mouse neuroblastoma cell viability; activity change, negative = cytotoxicity: at 92.2 µM (top of the series)
Method in brief: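 Cytotoxicity was scored as loss of cellular ATP in N2a cells, a mouse neuroblastoma line. Compounds are applied in a qHTS concentration series for 40 hr at 37 °C.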

[13] = Cell Viability - NIH 3T3 (AID 541; active means well fitted curve in the direction sought with a large enough effect; an effect the other way counts as inactive or inconclusive; further: nearly all actives have a fitted effect of over 25% in size; further: potency means the concentration at half of the fitted maximal effect;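 on activity change, negative = cytotoxicity: plate controls were DMSO alone for no effect and tamoxifen positive control for full effect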); details: NIH 3T3 cell viability, qHTS; activity change, negative = cytotoxicity: at 92.2 µM (top of the series)
Method in brief: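 Cells seeded at 1000/well, rested 5 hr at 37 °C, then dosed and incubated 40 hr at 37 °C. CellTiter-Glo added, 20 min room temperature, luminescence read. AC50 by Hill fit.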

[14] = Cell Viability - HUV-EC-C (AID 542; active means well fitted curve in the direction sought with a large enough effect; an effect the other way counts as inactive or inconclusive; further: on the % scale 0 is the no-effect control and ±100 the full control effect; nearly all actives have a fitted effect of over 35% in size)
Method in brief: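 Cells were seeded at 1000 per well and incubated 5 hr at 37 °C before compound addition. After 40 hr at 37 °C, CellTiter-Glo reagent was added for 20 min and luminescence read. AC50 values came from Hill-equation modelling.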

[15] = Cell Viability - H-4-II-E (AID 543; active means well fitted curve in the direction sought with a large enough effect; an effect the other way counts as inactive or inconclusive; further: nearly all actives have a fitted effect of over 35% in size; further: potency means the concentration at half of the fitted maximal effect)
Method in brief: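 Cells seeded at 1500 per well and rested 5 hr; compounds added; 40 hr incubation at 37 °C; CellTiter-Glo added, 20 min at room temperature; luminescence read. Hill-equation fits gave AC50.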

[16] = Cell Viability - SH-SY5Y (AID 544; active means well fitted curve in the direction sought with a large enough effect; an effect the other way counts as inactive or inconclusive; further: nearly all actives have a fitted effect of over 55% in size; further: potency means the concentration at half of the fitted maximal effect;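 on viability change, negative = cytotoxic: 0% = DMSO alone and -100% = 100 µM tamoxifen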); details: SH-SY5Y neuroblastoma cell viability; viability change, negative = cytotoxic: at 92.2 µM (top of the series)
Method in brief: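 Cells were plated at 1500 per well and allowed 5 hr at 37 °C. Compounds were added across a concentration range and incubated 40 hr at 37 °C. CellTiter-Glo was added for 20 min at room temperature before luminescence reading.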

[17] = Cell Viability - Renal Proximal Tubule (AID 545; active means well fitted curve in the direction sought with a large enough effect; an effect the other way counts as inactive or inconclusive;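 further: 0% = DMSO only and -100% = 100 µM tamoxifen; nearly all actives have a fitted effect of over 40% in size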)
Method in brief: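 Cytotoxicity is scored as a concentration-dependent drop in cellular ATP in primary rat renal proximal tubule cells exposed for 40 hr. AC50 derives from Hill modelling.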

[18] = Cell Viability - Mesenchymal (AID 546; active means well fitted curve in the direction sought with a large enough effect; an effect the other way counts as inactive or inconclusive;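 further: cells exposed to compound for 40 hours before reading; 0% = DMSO only and -100% = 100 µM tamoxifen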)
Method in brief: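 Human renal mesenchymal cells (glomerulus-derived), 1000 cells/well, 5 hr 37 °C pre-incubation; compound 40 hr, 37 °C; CellTiter-Glo, 20 min RT; luminescence; AC50 via Hill equation.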

[19] = target: Lysosomal acid glucosylceramidase (Homo sapiens) (UniProt P04062); assay: Glucocerebrosidase-p2 (AID 348; in the data active means potency below about 10 µM; further: potency means the concentration at half of the fitted maximal effect); details: purified GBA, blue fluorogenic substrate, 40 min
Method in brief: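 Normal human glucocerebrosidase (0.2 nM) with blue fluorogenic substrate (80 uM final) in citrate/phosphate pH 5.9 with 10mM sodium taurocholate, 0.01% tween-20; 40 min RT, NaOH/glycine stop; fluorescence Ex 365/Em 440; AC50 from a titration from 0.6 nM upwards.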

[20] = target: Glucocorticoid receptor (Homo sapiens) (UniProt P04150); assay: GR-EFC Redistribution (AID 451; calls by dose curve; further: potency means the concentration at half of the fitted maximal effect); details: CHO-K1 GR-EFC translocation, beta-gal luminescence, 2 h
Method in brief: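 CHO-K1 cells expressing nuclear EA and GR-ED fragments of b-gal; compounds titrated up to 46 uM final, 2 h at 37 C. GR nuclear translocation read as complemented b-gal luminescence after 1 h RT detection.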

Chain of Glucocorticoid receptor (Homo sapiens) (P04150 whole entry, looked up, the tested form may be a part): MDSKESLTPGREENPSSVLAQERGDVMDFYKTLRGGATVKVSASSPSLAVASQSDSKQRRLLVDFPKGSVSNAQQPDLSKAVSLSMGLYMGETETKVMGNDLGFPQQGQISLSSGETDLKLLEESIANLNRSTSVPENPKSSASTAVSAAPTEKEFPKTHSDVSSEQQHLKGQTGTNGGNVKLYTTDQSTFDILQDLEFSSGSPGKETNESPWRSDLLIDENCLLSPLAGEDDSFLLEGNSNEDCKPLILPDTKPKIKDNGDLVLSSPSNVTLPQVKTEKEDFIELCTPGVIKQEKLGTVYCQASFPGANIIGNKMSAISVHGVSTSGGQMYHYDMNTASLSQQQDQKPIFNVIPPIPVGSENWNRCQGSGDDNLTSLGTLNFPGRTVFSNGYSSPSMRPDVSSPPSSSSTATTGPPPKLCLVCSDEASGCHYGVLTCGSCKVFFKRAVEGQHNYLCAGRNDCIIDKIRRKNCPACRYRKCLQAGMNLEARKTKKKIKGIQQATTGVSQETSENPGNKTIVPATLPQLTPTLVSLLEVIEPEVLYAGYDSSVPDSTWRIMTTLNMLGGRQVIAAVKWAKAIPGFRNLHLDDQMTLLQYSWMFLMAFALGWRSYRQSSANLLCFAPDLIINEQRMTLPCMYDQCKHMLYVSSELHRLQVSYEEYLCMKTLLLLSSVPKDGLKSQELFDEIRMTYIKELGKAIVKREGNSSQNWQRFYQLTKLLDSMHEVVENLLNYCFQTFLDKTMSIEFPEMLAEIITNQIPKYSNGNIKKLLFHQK
Chain of Lysosomal acid glucosylceramidase (Homo sapiens) (P04062 whole entry, looked up): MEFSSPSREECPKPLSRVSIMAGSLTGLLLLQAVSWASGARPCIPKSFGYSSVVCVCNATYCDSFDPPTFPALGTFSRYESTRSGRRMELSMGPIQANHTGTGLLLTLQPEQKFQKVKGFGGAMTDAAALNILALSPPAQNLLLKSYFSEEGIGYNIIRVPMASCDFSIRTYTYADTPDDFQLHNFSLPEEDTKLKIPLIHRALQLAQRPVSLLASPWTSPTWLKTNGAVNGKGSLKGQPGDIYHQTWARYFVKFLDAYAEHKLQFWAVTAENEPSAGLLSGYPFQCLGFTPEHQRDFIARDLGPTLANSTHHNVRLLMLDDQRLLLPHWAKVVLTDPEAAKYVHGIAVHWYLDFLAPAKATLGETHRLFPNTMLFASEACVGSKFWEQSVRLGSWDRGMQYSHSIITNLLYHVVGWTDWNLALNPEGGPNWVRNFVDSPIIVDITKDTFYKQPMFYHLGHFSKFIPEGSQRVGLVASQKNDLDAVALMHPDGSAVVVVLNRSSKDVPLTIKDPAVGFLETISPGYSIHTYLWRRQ

Nc1nnc(-c2cccc(Cl)c2Cl)c(N)n1
inactive: outcome [1] | activity change, negative = inhibition ([2]; at 17.2 µM (top of the series)) -16.5% | activity change, negative = inhibition ([2]; at 38 µM (top of the series)) 15.4% | outcome [3] | outcome [4]

Cc1cn([C@H]2C[C@H](N=[N+]=[N-])[C@@H](CO)O2)c(=O)[nH]c1=O
inactive: outcome [1] | Potency [5] > 92 µM | Potency [6] > 92 µM | Potency [7] > 92 µM | Potency [8] > 92 µM | Potency [9] > 92 µM | Potency [10] > 92 µM | activity change, negative = inhibition ([2]; at 17.2 µM (top of the series)) 15.9% | outcome [3] | Potency [11] > 20.6 µM | outcome [4] | activity change, negative = cytotoxicity [12] -7.33% | Potency [13] | outcome [14] | Potency [15] | Potency [16] | Potency [17] | outcome [18]

Cc1cn([C@H]2C=C[C@@H](CO)O2)c(=O)[nH]c1=O
inactive: outcome [1] | Potency [5] > 92 µM | Potency [6] > 92 µM | Potency [7] > 92 µM | Potency [8] > 92 µM | Potency [9] > 92 µM | Potency [10] > 92 µM | activity change, negative = inhibition ([2]; at 17.2 µM (top of the series)) 6.73% | outcome [3] | outcome [4] | activity change, negative = cytotoxicity [12] 11.8% and 9.96% | Potency [13] | outcome [14] | Potency [15] | Potency [16] | Potency [17] | outcome [18]

Cn1c(=O)c2c(ncn2C)n(C)c1=O
inactive: outcome [1] | Potency [5] > 92 µM | Potency [6] > 92 µM | Potency [7] > 92 µM | Potency [8] > 92 µM | Potency [9] > 92 µM | Potency [10] > 92 µM | activity change, negative = inhibition ([2]; at 38 µM (top of the series)) 3.94% | outcome [3] | Potency [11] > 46 µM | outcome [4] | activity change, negative = cytotoxicity [12] 4.95% | Potency [13] | outcome [14] | Potency [15] | Potency [16] | Potency [17] | outcome [18]

CC(C)C(=O)Nc1ccc([N+](=O)[O-])c(C(F)(F)F)c1
active: activity change, negative = cytotoxicity [12] -119% | Potency [15] 39.8 µM
inactive: outcome [1] | Potency [6] > 92 µM | Potency [7] 53.5 µM | Potency [8] > 92 µM | Potency [9] > 92 µM | activity change, negative = inhibition ([2]; at 17.2 µM (top of the series)) -0.457% | activity change, negative = inhibition ([2]; at 38 µM (top of the series)) 9.16% | outcome [3] | outcome [4] | outcome [14] | Potency [16] | Potency [17] | outcome [18]

COc1ccccc1N1CCN(CC(O)COc2cccc3ccccc23)CC1 (stereo unspecified)
inactive: outcome [1] | activity change, negative = inhibition ([2]; at 17.2 µM (top of the series)) 9.92% | outcome [3] | Potency [11] > 20.6 µM

CC[C@@]1(O)C(=O)OCc2c1cc1n(c2=O)Cc2cc3c(CN(C)C)c(O)ccc3nc2-1
inactive: Potency [19] > 11.4 µM | Potency [11] > 46 µM | activity change, negative = inhibition [4] 4.05% [at 11.4 µM]

NCCS(=O)(=O)O
inactive: outcome [1] | Potency [5] > 92 µM | Potency [6] > 92 µM | Potency [7] > 92 µM | Potency [8] > 92 µM | Potency [9] > 92 µM | Potency [10] > 92 µM | activity change, negative = inhibition ([2]; at 38 µM (top of the series)) 3.83% | outcome [3] | Potency [11] > 46 µM | outcome [4] | activity change, negative = cytotoxicity [12] -1.66% | Potency [13] | outcome [14] | Potency [15] | Potency [16] | Potency [17] | outcome [18]

O=c1[nH]cc(F)c(=O)[nH]1
active: Potency [13] 0.316 µM | Potency [15] 0.631 µM | Potency [16] 15.8 µM
inactive: outcome [1] | Potency [5] > 92 µM | Potency [6] > 92 µM | Potency [7] > 92 µM | Potency [8] > 92 µM | Potency [9] > 92 µM | Potency [10] 9.55 µM | activity change, negative = inhibition ([2]; at 38 µM (top of the series)) 18.8% | outcome [3] | Potency [11] > 46 µM | outcome [4] | activity change, negative = cytotoxicity [12] -18.1% | outcome [14] | outcome [18]

CCOC(=O)c1ncn2c1CN(C)C(=O)c1cc(F)ccc1-2
inactive: outcome [1] | activity change, negative = inhibition ([2]; at 38 µM (top of the series)) -1.55%

NC(CO)C(=O)NNCc1ccc(O)c(O)c1O (stereo unspecified)
inactive: outcome [1] | activity change, negative = inhibition ([2]; at 17.2 µM (top of the series)) 13.6% | outcome [3]

Nc1nc2c(ncn2COC(CO)CO)c(=O)[nH]1
inactive: outcome [1] | activity change, negative = inhibition ([2]; at 17.2 µM (top of the series)) 3.07% | activity change, negative = inhibition ([2]; at 38 µM (top of the series)) -0.352% | outcome [3] | Potency [11] > 46 µM and > 20.6 µM | Potency [20] > 46 µM and > 20.6 µM | outcome [4]

Nc1c2c(nc3ccccc13)CCCC2
inactive: outcome [1] | Potency [5] > 92 µM | Potency [7] > 92 µM | Potency [8] > 92 µM | Potency [9] > 92 µM | Potency [10] > 92 µM | outcome [3] | outcome [4] | activity change, negative = cytotoxicity [12] -21.2% | Potency [13] | outcome [14] | Potency [16] | Potency [17] | outcome [18]
